High-throughput results: PubChem, several laboratories
In the library only some 4.2% were active in any assay of this set; here they are far more common.
MITF act – MITF TRPM1 promoter activation in melanoma cells. actives 0.75% (n = 300,000). SK-MEL-5 TRPM1-promoter luciferase, 24 h; % of positive control, neutral wells = 0. activation, % at 12.5 µM. AID 588334;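 active = mean activation of at least 80% with every replicate also reaching 80%; inconclusive = mean reaches 80% but some replicate falls short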;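 also: 0% = neutral control wells and 100% = parthenolide positive control wells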
GAA850 FXN act – frataxin GAA850 promoter activation | HEK293 lucGAA850 FXN promoter luciferase reporter, 24 h; percent of 10 µM SAHA response | actives 0.56% (n = 360,000) | activation, % at 6 µM;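 active = activation above the average of all compounds screened plus 3 SD, cutoff fixed separately per campaign, cut at about 7.5% in these data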;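 also: 0% = DMSO wells and 100% = 10 µM SAHA wells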
esBAF inh – SWI/SNF esBAF complex inhibition. mouse ES cells, Bmi1-luciferase knock-in reporter, 24 h; 100% = twice the neutral-well signal. reporter increase, % at 12.5 µM. actives 2% (n = 350,000); in the data active = activation above about 40%; inconclusive = no clear call, values can overlap the other calls;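 also: 0% = median of the plate's neutral control wells and 100% = double that signal; a rise in the Bmi1 reporter signal indicates esBAF inhibition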
AHR act – activates the human aryl hydrocarbon receptor | actives 2.5% (n = 320,000) | activation, % at 5 µM | P35869 | AID 2796 | AHR-responsive luciferase reporter cells, luminescence; in the data active = activation above about 47%;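 also: 0% = vehicle wells and 100% = reference agonist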
Target sequence (P35869 whole entry, looked up): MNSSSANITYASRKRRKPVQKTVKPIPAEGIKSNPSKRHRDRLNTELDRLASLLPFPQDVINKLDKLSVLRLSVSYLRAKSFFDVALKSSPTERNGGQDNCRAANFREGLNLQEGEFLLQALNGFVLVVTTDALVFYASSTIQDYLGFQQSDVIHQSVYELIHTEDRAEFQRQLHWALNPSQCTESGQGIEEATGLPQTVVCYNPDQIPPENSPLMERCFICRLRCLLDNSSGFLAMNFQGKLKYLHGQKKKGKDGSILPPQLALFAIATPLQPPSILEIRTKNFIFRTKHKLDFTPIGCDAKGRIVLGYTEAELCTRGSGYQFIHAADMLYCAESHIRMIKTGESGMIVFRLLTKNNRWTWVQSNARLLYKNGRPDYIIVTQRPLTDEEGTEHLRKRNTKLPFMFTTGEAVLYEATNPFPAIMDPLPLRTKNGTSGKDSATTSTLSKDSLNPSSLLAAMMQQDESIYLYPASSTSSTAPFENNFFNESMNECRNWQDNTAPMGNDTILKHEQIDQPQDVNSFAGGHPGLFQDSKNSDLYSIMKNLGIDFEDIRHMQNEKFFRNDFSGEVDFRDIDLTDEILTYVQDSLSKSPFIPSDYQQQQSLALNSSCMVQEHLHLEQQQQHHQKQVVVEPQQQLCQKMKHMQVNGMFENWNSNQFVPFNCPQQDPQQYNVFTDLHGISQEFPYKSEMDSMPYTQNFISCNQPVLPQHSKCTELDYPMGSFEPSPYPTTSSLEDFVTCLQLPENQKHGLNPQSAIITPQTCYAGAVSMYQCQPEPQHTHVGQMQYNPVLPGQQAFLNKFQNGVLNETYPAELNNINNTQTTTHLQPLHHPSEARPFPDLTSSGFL
Wnt bcat act – Wnt/beta-catenin pathway activation; actives 1.2% (n = 300,000); AID 743398; Wnt/beta-catenin reporter cell assay, activator, plate reader; activation, % at 9.35 µM; in the data active = activation above about 30%, passing the limit was not always enough; inconclusive = no clear call, values can overlap the other calls;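 also: 0% = neutral control wells and 100% = positive control wells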
The depositor's hits bear a star.

How did O=C(N/N=C/C(Br)=C/c1ccccc1)c1ccncc1 do in these assays?
MITF act: -18.2; GAA850 FXN act: 5.3; AHR act: 15.4; Wnt bcat act: 8.1

What do the screens show for `COc1ccccc1OCCCOc1ccc([N+](=O)[O-])cc1Cl`?
GAA850 FXN act: 5.4; esBAF inh: 55.9*; AHR act: 20.3; Wnt bcat act: -2.1

How did COc1ccc(N2CCN(C(=O)c3ccc(-c4nc5ccccc5s4)o3)CC2)cc1 do in these assays?
MITF act: 19.9; GAA850 FXN act: 4.0; esBAF inh: 43.2*; AHR act: 69.2*; Wnt bcat act: 3.9

What do the screens show for `O=C(CN1CCOCC1)Nc1scc2c1c(=O)oc1ccccc12`?
GAA850 FXN act: 2.0; AHR act: 8.4; Wnt bcat act: 0.7

How did CNC[C@@H]1OCCCC[C@@H](C)Oc2ccc(NS(=O)(=O)c3ccc(C)cc3)cc2C(=O)N([C@@H](C)CO)C[C@@H]1C do in these assays?
esBAF inh: -8.9

What do the screens show for `Cc1ccc(NCC(=O)N/N=C\c2ccc[nH]2)cc1`?
GAA850 FXN act: -1.2; AHR act: 61.8*; Wnt bcat act: -19.4

What do the screens show for `Cc1nn2cc(-c3ccc(Cl)cc3)nc2s1`?
GAA850 FXN act: -1.1; esBAF inh: -2.3; AHR act: 6.4; Wnt bcat act: 71.3*

Results for O=C(c1ccccc1F)N1CC[C@@H]2[C@H](CO)Nc3ccc(-c4ccc(F)cc4)cc3[C@@H]21 ?
esBAF inh: -7.8

What do the screens show for `Nc1nonc1C(=O)N/N=C/c1cc(Br)ccc1O`?
MITF act: -58.3; AHR act: 37.3; Wnt bcat act: 0.8

How did COc1ccccc1OCC(=O)Nc1ccc(Cl)cc1 do in these assays?
MITF act: 51.6; GAA850 FXN act: 0.6; esBAF inh: 17.8; AHR act: -0.8; Wnt bcat act: 19.1

How did CC=Cc1ccc2n(c1=O)C[C@H]1[C@H](CO)[C@@H](C(=O)NCc3ccc(F)cc3)N(C)[C@@H]21 (mixture of isomers) do in these assays?
esBAF inh: -1.7

What do the screens show for `CO[C@@H]1CN(C)C(=O)c2cc(NC(=O)C3CCCCC3)ccc2OC[C@@H](C)N(Cc2nccs2)C[C@H]1C`?
esBAF inh: 2.3

How did COCCCn1c(=NC(=O)c2ccncc2)c(C#N)cc2c(=O)n3cccc(C)c3nc21 do in these assays?
GAA850 FXN act: -3.5; esBAF inh: -4.0; AHR act: 58.9*; Wnt bcat act: -5.7

How did Cc1cc2ncn(C(=O)N3CCCCCC3)c2cc1C do in these assays?
MITF act: 30.9; GAA850 FXN act: 3.5; esBAF inh: 49.3*; AHR act: 2.6; Wnt bcat act: 5.2

Results for O=c1[nH]c(Cc2cccs2)nc2scc(-c3ccc(Cl)cc3)c12 ?
MITF act: 94.2*; GAA850 FXN act: 3.1; esBAF inh: 72.2*; AHR act: -9.9; Wnt bcat act: 20.4

How did COc1ccc(NC(=O)N(C)C[C@H]2Oc3c(NC(=O)Nc4cccc5ccccc45)cccc3C(=O)N([C@@H](C)CO)C[C@@H]2C)cc1 do in these assays?
esBAF inh: 6.4

Results for CCc1cc2c(=O)c(-c3nc4ccccc4[nH]3)coc2cc1OC(=O)N1CCOCC1 ?
MITF act: 16.8; GAA850 FXN act: -2.1; esBAF inh: 68.2*; AHR act: 22.9; Wnt bcat act: 13.0

Results for C[C@H]1CN([C@@H](C)CO)C(=O)CCCn2cc(nn2)CO[C@H]1CN(C)Cc1ccc(C(=O)Nc2ccccc2N)cc1 ?
esBAF inh: -7.4

What do the screens show for `Cc1cccc(NC(=O)Nc2ccncc2)c1`?
MITF act: 21.1; GAA850 FXN act: 1.5; esBAF inh: 9.8; AHR act: 53.3*

Results for Cc1cc2cc(C)c(NCCNC(=O)c3ccccc3)nc2cc1C ?
MITF act: 7.4; GAA850 FXN act: 2.3; AHR act: 63.3*; Wnt bcat act: 0.6

How did Cc1cccc(N(C(=O)c2snc(C(N)=O)c2N)C(C(=O)NCC2CCCO2)c2c[nH]c3ccccc23)c1 (configuration not stated) do in these assays?
GAA850 FXN act: 1.1; esBAF inh: 4.2; AHR act: 9.3; Wnt bcat act: -2.0

What do the screens show for `COc1ccc(NC(=S)NC(=O)c2ccc(Br)o2)cc1`?
MITF act: 90.0*; GAA850 FXN act: 5.8; esBAF inh: 45.7*; AHR act: 4.5; Wnt bcat act: 24.5

What do the screens show for `C[C@@H]1CCCCO[C@H](CN(C)C(=O)Nc2ccc3c(c2)OCO3)[C@H](C)CN([C@H](C)CO)C(=O)c2cc(N(C)C)ccc2O1`?
esBAF inh: -0.7

What do the screens show for `Cc1cc(C)c(NC(=O)CSc2nc3ncc(Br)cc3[nH]2)c(C)c1`?
MITF act: -0.4; GAA850 FXN act: 0.8; esBAF inh: -1.0; AHR act: 11.5; Wnt bcat act: -1.7
